Reference: PubChem BioAssay
The source made the active and inactive calls.

Tests used:
[1] = optical density shifts of acrAB sulA E. coli – strain DRC41, OD650, 48 h, E. coli filamentation inducer project, primary screen (AID 1152); settings: higher = more signal, called active from +8 up or from −8 down;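 note: E. coli MC1000 strain DRC41 lacking acrAB efflux pump and sulA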
[2] = probe aLefty1 binding on compound microarray – biochemical, small-molecule microarray, 635/667 nm fluorescence, primary screen (AID 1153); settings: higher = more signal;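 note: score merges spot fluorescence with signal-to-noise ratio from the scanned slide images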
[3] = plasmodial surface anion channel blockers, osmotic lysis – cell-based, P. falciparum Indochina, OD700, 1 h, primary screen (AID 1154); settings: P. falciparum Indochina infected RBC osmotic lysis, higher = more signal, called active from +8 up or from −8 down
[4] = plasmodial surface anion channel blockers, osmotic lysis – cell-based, P. falciparum Indochina, OD700, 2 h, primary screen (AID 1155);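 note: lysis reports solute entry through the parasite surface anion channel PSAC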; settings: P. falciparum Indochina infected erythrocytes, higher = more signal, called active from +8 up or from −8 down
[5] = changes in parasitized red cell lysis, either direction – P. falciparum Indochina, OD700, 3 h, PSAC antagonist project, primary screen (AID 1156); settings: P. falciparum-infected erythrocytes, osmotic lysis, higher = more signal, called active from +8 up or from −8 down
[6] = plasmodial surface anion channel blockers, osmotic lysis – cell-based, P. falciparum Indochina, OD700, 18 h, primary screen (AID 1157); settings: P. falciparum Indochina infected erythrocytes, osmotic lysis OD700, 18 h; higher = more signal, called active from +8 up or from −8 down
[7] = S6 kinase pathway phospho-S6 level changes – cell-based, A549, cytoblot, luminescence, serum-stimulated, primary screen (AID 1158); settings: 5 h, higher = more signal;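 note: serum-stimulated A549 lung adenocarcinoma cells; signal is phosphorylated S6 detected by cytoblot immunostaining with HRP secondary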
[8] = molecular target: NADPH oxidase 2 (Homo sapiens) (UniProt P04839); assay: compounds shifting NOX2 Amplex Red fluorescence – cell-based, HEK293-NOX2, PMA-stimulated, NOX inhibitor project, primary screen (AID 1159); settings: 45 min, higher = more signal, called active from +8 up or from −8 down; note: test concentration not given here
Sequence of NADPH oxidase 2 (Homo sapiens) (P04839 whole entry, looked up): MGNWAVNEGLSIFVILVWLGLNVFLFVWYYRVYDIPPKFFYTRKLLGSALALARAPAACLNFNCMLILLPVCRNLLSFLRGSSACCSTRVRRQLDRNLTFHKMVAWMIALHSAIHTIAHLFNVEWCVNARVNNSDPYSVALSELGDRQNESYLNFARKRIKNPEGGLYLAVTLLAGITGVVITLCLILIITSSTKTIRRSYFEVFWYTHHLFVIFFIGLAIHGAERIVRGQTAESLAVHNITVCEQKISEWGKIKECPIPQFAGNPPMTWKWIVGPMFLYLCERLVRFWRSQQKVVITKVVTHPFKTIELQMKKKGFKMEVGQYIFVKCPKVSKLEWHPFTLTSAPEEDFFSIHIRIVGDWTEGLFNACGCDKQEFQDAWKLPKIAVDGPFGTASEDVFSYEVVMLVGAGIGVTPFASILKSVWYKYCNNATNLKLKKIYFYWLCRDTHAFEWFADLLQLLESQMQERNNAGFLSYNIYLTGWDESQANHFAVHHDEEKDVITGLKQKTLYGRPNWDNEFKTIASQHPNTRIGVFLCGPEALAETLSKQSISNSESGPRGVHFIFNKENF

[9] = molecular target: NADPH oxidase 4 (Homo sapiens) (UniProt Q9NPH5); assay: compounds shifting NOX4 Amplex Red fluorescence – cell-based, HEK293-NOX4, tetracycline-induced, NOX inhibitor project, primary screen (AID 1160); settings: HEK293-NOX4, Amplex Red H2O2 fluorescence, 45 min; higher = more signal, called active from +8 up or from −8 down
Sequence of NADPH oxidase 4 (Homo sapiens) (Q9NPH5 whole entry, looked up): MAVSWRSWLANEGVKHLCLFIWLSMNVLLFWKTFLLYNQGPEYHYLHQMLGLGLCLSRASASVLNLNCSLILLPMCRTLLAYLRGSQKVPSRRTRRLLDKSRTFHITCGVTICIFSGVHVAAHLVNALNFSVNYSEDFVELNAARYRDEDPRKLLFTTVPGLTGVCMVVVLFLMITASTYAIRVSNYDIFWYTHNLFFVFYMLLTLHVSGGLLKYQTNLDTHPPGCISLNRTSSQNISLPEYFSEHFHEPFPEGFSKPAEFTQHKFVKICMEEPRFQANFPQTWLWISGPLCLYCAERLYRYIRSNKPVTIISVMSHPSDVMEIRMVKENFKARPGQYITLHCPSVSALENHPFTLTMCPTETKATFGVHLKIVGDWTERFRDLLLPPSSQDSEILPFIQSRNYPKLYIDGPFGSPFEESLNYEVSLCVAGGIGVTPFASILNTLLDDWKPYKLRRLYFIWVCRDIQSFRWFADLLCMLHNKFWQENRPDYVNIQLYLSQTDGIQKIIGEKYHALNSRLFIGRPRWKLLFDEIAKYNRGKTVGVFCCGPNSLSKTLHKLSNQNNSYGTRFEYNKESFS

[10] = molecular target: NADPH oxidase 5 (Homo sapiens) (UniProt Q96PH1); assay: compounds shifting NOX5 Amplex Red fluorescence – cell-based, HEK293-NOX5, NOX inhibitor project, primary screen (AID 1161); settings: HEK293-NOX5, ionomycin, 45 min, higher = more signal
Sequence of NADPH oxidase 5 (Homo sapiens) (Q96PH1 whole entry, looked up): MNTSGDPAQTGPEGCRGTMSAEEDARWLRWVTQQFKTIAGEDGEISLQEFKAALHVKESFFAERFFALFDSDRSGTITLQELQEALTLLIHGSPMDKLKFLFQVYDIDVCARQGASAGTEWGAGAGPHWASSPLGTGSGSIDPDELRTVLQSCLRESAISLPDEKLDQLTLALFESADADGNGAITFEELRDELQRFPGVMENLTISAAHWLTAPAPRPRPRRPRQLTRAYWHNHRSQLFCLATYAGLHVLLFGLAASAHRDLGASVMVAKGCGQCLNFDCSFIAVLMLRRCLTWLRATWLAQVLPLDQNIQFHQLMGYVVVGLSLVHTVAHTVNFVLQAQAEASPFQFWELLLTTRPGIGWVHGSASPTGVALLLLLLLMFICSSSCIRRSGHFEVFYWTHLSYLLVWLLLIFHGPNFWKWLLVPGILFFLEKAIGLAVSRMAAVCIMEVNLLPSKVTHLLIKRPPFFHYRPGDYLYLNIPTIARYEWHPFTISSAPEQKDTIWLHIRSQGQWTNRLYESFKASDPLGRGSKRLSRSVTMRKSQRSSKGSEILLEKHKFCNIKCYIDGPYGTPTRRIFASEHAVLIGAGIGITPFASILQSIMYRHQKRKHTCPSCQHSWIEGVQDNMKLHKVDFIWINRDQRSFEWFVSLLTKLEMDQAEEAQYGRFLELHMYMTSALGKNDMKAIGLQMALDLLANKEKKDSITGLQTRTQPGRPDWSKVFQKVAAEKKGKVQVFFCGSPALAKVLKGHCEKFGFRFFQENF

[11] = compound effects on lung adenocarcinoma cell viability – A549, calcein-AM fluorescence, 48 h, basal, profiling panel (AID 1162); settings: higher = more signal; note: test concentration not given here
[12] = compound effects on differentiated 3T3-L1 adipocyte viability – cell-based, 3T3-L1 adipocytes, calcein-AM fluorescence, 48 h, basal, profiling panel (AID 1163); settings: 3T3-L1 adipocytes viability, higher = more signal; note: test concentration not given here
[13] = compound effects on hepatocellular carcinoma cell viability – HepG2, calcein-AM fluorescence, 48 h, basal, profiling panel (AID 1164); settings: higher = more signal; note: test concentration not given here
[14] = compound effects on multiple myeloma cell viability – MM1S, calcein-AM fluorescence, 48 h, basal, profiling panel (AID 1165); settings: higher = more signal;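 note: viability of MM1S multiple myeloma cells under basal unstimulated conditions; test concentration not given here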
[15] = calcein-AM signal in unstimulated myeloma cells – cell-based, calcein-AM fluorescence, 48 h, PK04 Diversity Set, profiling panel (AID 1166); settings: RPMI8226 myeloma viability, higher = more signal;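 note: cells grown under basal conditions without added stimulus; test concentration not given here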
[16] = JC-1 mitochondrial signal, unstimulated HepG2 cells – cell-based, JC-1 fluorescence, 24 h, 100 nL compound, profiling panel (AID 1167); settings: HepG2 mitochondrial potential, higher = more signal; note: test concentration not given here
[17] = JC-1 mitochondrial signal, unstimulated adipocytes – cell-based, JC-1 fluorescence, 3T3-L1 adipocytes, 24 h, 100 nL compound, profiling panel (AID 1168); settings: JC-1 mitochondrial fluorescence, higher = more signal, called active from +8 up or from −8 down; note: test concentration not given here
[18] = JC-1 mitochondrial signal, unstimulated myeloma cells – cell-based, JC-1 fluorescence, RPMI8226, 24 h, 100 nL compound, profiling panel (AID 1169); settings: JC-1 mitochondrial potential fluorescence, higher = more signal; note: test concentration not given here
[19] = JC-1 mitochondrial signal, unstimulated MM1S myeloma – cell-based, JC-1 fluorescence, 24 h, 100 nL compound, profiling panel (AID 1170); settings: MM1S mitochondrial potential, higher = more signal; note: test concentration not given here
[20] = resazurin metabolic signal in A549 cells – cell-based, resazurin fluorescence, 24 h, PK04 Diversity Set, profiling panel (AID 1171); settings: A549 viability, higher = more signal, called active from +8 up or from −8 down; note: test concentration not given here

SMILES | z-score [1] | composite z-score [2] | z-score [3] | z-score [4] | z-score [5] | z-score [6] | z-score [7] | z-score [8] | z-score [9] | z-score [10] | z-score [11] | z-score [12] | z-score [13] | z-score [14] | z-score [15] | z-score [16] | z-score [17] | z-score [18] | z-score [19] | z-score [20]
COC(=O)C1=CCC(c2cccc(Cl)c2)O1 (stereo not given) | -0.367 (inactive) | -0.0111 | 11.4 (active) | -0.39 (inactive) | 0.784 (inactive) | -0.963 (inactive) | 0.61 | -3.94 (inactive) | -1.6 (inactive) | -4.15 | -0.787 | -0.0098 | -1.14 | 0.233 | -0.783 | -0.549 | 0.00619 (inactive) | -0.757 | -0.428 | 0.107 (inactive)
CC(C)[C@@H](OCc1ccccc1)[C@H](C)C=NO[C@H](C)c1cn([C@H](CO)Cc2ccccc2)nn1 | -0.489 (inactive) | -0.448 | -0.146 (inactive) | -1.75 (inactive) | -0.525 (inactive) | -2.28 (inactive) | 1.99 | -2.23 (inactive) | -0.147 (inactive) | -1.41 | -0.22 | 0.315 | 0.235 | -0.192 | 0.153 | -1.15 | 0.629 (inactive) | 0.339 | 0.115 | -1.02 (inactive)
CCN1C(=O)[C@H]2[C@H]3[C@H](O)[C@H](O)CC(=NOCc4ccccc4)[C@H]3CC[C@H]2C1=O | -0.255 (inactive) | -0.276 | 1.78 (inactive) | 0.012 (inactive) | -0.824 (inactive) | 0.0113 (inactive) | 0.9 | -0.145 (inactive) | 0.32 (inactive) | -0.385 | -0.803 | -0.0387 | -0.228 | -0.463 | -0.644 | -1.13 | -1.37 (inactive) | 0.462 | 0.515 | -0.0275 (inactive)
COC(=O)[C@@H]1CC[C@H](C)[C@@H](c2ccc(C)cc2)N1C(=O)c1ccc(C=NOC(C)CN2CCCCc3nc(C)c(C)cc32)cc1 (stereo not given in full) | 0.173 (inactive) | -0.0449 | 1.21 (inactive) | 0.369 (inactive) | 1.03 (inactive) | 0.367 (inactive) | -0.122 | -0.202 (inactive) | -1.62 (inactive) | 0.64 | -1.19 | -0.0501 | -2.59 | -2.73 | -4 | -0.414 | -1.72 (inactive) | -1.16 | -1.54 | 2.21 (inactive)
